Rab9 promoter act – qHTS Assay for Rab9 Promoter Activators | Potency, µM (top dose mostly 9.22 µM), most hits filed as activators | Huh7 Rab9 promoter-luciferase reporter, luminescence, 24 h | AID 485297, 2010 | actives 2.8% (n = 320,000); also: nearly all actives have a fitted effect of over 60% in size
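Steps: seed 1500 Huh7 Rab9-luc cells per well, rest 2 h at 37 °C; add compound in DMSO; incubate 24 h; add luciferase reagent, 10 min ambient; read luminescence.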
FLuc counter – qHTS profiling assay for firefly luciferase inhibitor/activator using purifed enzyme and Km concentrations of substrates (counterscreen for miR-21 project). purified FLuc, Km substrates, luminescence inhibition. Potency, µM (top dose mostly 57.5 µM), most hits filed as inhibitors. actives 6.9% (n = 360,000); also: nearly all actives have a fitted effect of over 55% in size
Target sequence (P08659 whole entry, looked up): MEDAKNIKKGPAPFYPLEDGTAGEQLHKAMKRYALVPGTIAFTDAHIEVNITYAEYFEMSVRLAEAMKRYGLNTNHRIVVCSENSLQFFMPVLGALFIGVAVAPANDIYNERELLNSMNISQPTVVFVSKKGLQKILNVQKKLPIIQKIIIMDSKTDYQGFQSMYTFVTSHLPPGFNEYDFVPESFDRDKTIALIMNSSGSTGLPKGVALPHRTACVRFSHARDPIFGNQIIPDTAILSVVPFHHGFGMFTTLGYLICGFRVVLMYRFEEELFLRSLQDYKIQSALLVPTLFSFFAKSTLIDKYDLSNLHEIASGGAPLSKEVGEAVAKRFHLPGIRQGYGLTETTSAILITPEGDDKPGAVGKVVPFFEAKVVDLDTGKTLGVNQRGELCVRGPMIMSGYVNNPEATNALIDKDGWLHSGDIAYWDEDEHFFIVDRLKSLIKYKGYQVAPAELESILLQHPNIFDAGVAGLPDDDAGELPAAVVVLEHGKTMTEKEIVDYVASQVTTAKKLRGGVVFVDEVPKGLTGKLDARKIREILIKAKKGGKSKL
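Purified P. pyralis luciferase (10nM final) with 10uM D-luciferin and 10uM ATP (Km levels) in 50mM Tris acetate pH 7.5, 10mM Mg acetate, 0.01% Tween-20, 0.05% BSA; qHTS 6-point titration, ~60 µM downward; luminescence read.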
ELG1 genotoxic – qHTS screen for small molecules that induce genotoxicity in human embryonic kidney (HEK293T) cells expressing luciferase-tagged ELG1 | HEK293T ELG1-luciferase reporter, luminescence, 16 h | Potency, µM (doses to about 46 µM), actives largely listed as activators | actives 1.3% (n = 330,000) | AID 504466, 2011; also: nearly all actives have a fitted effect of over 60% in size
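Step 1: seed 2,000 HEK293T ELG1-luciferase cells per well. Step 2: add compound or DMSO, incubate 16 hr at 37 °C. Step 3: ONE-Glo, 30 min at room temperature, read luminescence.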
NPC1 promoter act – qHTS Assay for NPC1 Promoter Activators; Huh7 NPC1 promoter luciferase reporter, 24 h; Potency, µM (highest dose often 9.22 µM), actives largely listed as activators; actives 2.4% (n = 320,000); also: nearly all actives have a fitted effect of over 60% in size
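Readout is luciferase luminescence, reflecting NPC1 promoter activation in stably transfected Huh7 cells after 24 h compound exposure at 37 °C in reduced-serum medium with 10% FBS.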
SMN2 splice enh – qHTS Assay for Enhancers of SMN2 Splice Variant Expression | HEK293 SMN2-luciferase splicing reporter, luminescence, 30-36 h | Potency, µM (titrated, usually from 46.1 µM), hits mostly activators | actives 2.8% (n = 210,000) | AID 1458, 2008; also: nearly all actives have a fitted effect of over 55% in size
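HEK293 cells carry an SMN2 […]–luciferase reporter in which exon 7 inclusion puts luciferase in frame. Cells were plated 10-12 h before compound addition, then incubated 30-36 h at 37C. ONE-Glo luminescence was read; sodium butyrate at 4.5 mM final served as control.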
Of the large screens only hits and unclear results are named; the others gave an inactive call. Only some compounds are listed: those with a hit (about 7.5% of all), similar ones and a draw of the others. Calls follow the shape of the dose curve; as a rule, active = well fitted curve in the direction sought with a large enough effect; inconclusive = small, poorly fitted or top-dose-only effect, or another doubt; inactive = no such curve, though single readings can be large; an effect the other way counts as inactive or inconclusive.

CCOc1ccc(/C=C/C2=NNC(=O)CC2)cc1	Rab9 promoter act inconclusive, FLuc counter 15µM, ELG1 genotoxic 18µM, NPC1 promoter act inconclusive, SMN2 splice enh 11µM
c1ccc(-c2nc(-c3cccs3)c(NC3CCCCC3)o2)cc1	none (no result: Rab9 promoter act, FLuc counter, ELG1 genotoxic, NPC1 promoter act)
CCCCCCCN1CCC(=O)N([C@H](CO)CC(C)C)CC1	none (no result: SMN2 splice enh)
O=C(CSc1ccc2c(c1)OCCO2)Nc1ccc(N2CCOCC2)cc1	none
COc1ccc(/C=N/OC(=O)Nc2ccccc2)cc1[N+](=O)[O-]	FLuc counter 15µM
CC(C)(CO)NC(=O)CCCOc1ccc(Cl)cc1Cl	Rab9 promoter act inconclusive, FLuc counter inconclusive, ELG1 genotoxic 11.2µM, NPC1 promoter act inconclusive, SMN2 splice enh 10µM
O=C1c2oc3ccccc3c(=O)c2C(c2ccc(O)cc2)N1Cc1ccc2c(c1)OCO2 (centres undefined)	none (no result: Rab9 promoter act, ELG1 genotoxic, NPC1 promoter act, SMN2 splice enh)
Cc1cccc(-c2nc(=S)c3c(o2)CCCC3)c1	Rab9 promoter act 1.41µM, FLuc counter 3.38µM, ELG1 genotoxic inconclusive, NPC1 promoter act 1.41µM, SMN2 splice enh 11.2µM
O=C(OCc1ccccc1)c1ccccc1O	none (no result: Rab9 promoter act, FLuc counter, ELG1 genotoxic, NPC1 promoter act)
COc1ccc(Br)cc1CNC(=O)c1ccc2nc(C(C)C)oc2c1	none (no result: Rab9 promoter act, ELG1 genotoxic, NPC1 promoter act, SMN2 splice enh)
O=C(Nc1cccc(-c2cn3ccccc3n2)c1)c1cnccn1	FLuc counter 12µM, SMN2 splice enh inconclusive
CCCCOc1ccc(CSc2n[nH]c(C)n2)cc1	Rab9 promoter act inconclusive, FLuc counter inconclusive, ELG1 genotoxic 21µM, NPC1 promoter act inconclusive, SMN2 splice enh 18µM
CC(C)Oc1ccc(/C=N/NC(N)=S)cc1	Rab9 promoter act inconclusive, FLuc counter 15µM, NPC1 promoter act inconclusive, SMN2 splice enh inconclusive
O=C(CSc1nnc(-c2ccc(Cl)cc2Cl)n1C1CCCCC1)N1CCCC1	none
O=C(CNc1ccccc1C(=O)O)c1ccccc1	Rab9 promoter act inconclusive, FLuc counter 19µM (no result: SMN2 splice enh)
Cc1ccc(C(=O)Nc2ccccc2C(=O)Nc2ccccn2)cc1Cl	FLuc counter 5.36µM (no result: SMN2 splice enh)
O=C(c1c(Cl)nc2sccn12)N(C(=O)c1c(Cl)nc2sccn12)c1ccc(Cl)cn1	ELG1 genotoxic 3.7µM, SMN2 splice enh 13µM
CCN(CC)Cc1cc(C(=O)O)c(C)o1	FLuc counter inconclusive (no result: SMN2 splice enh)
Clc1ccc(-c2nnc(CCc3ccccc3)o2)c(Cl)c1	Rab9 promoter act 2µM, FLuc counter 5.4µM, ELG1 genotoxic inconclusive, NPC1 promoter act 2.5µM, SMN2 splice enh 13µM
CN(Cc1ccc(Cl)s1)C(=O)CCl	none
Cc1ccc(NC(=O)O/N=C/c2ccc(Br)cc2)cc1	FLuc counter inconclusive (no result: SMN2 splice enh)
Cc1ccccc1OCC(=O)Nc1ccc2c(c1)OCO2	FLuc counter 13µM, ELG1 genotoxic inconclusive, NPC1 promoter act inconclusive
O=C(O)CCCN1C(=O)/C(=C\C(Cl)=C\c2ccccc2)SC1=S	FLuc counter 9.5µM (no result: SMN2 splice enh)
CN1c2ccccc2C(=O)/C(=C\Nc2ccc(F)cc2)S1(=O)=O	FLuc counter 12µM (no result: SMN2 splice enh)
CCNCc1ccc(OCc2ccccc2F)c(OC)c1	none
Cc1ccc2oc(-c3ccc(NC(=O)c4ccncc4)cc3O)nc2c1	FLuc counter inconclusive, ELG1 genotoxic inconclusive (no result: SMN2 splice enh)
C/C(CCc1ccccc1)=N/NC(=O)C(=O)NCc1ccccc1	none
C=C(C)CNC(=O)c1ccc2nc(Cc3ccc(OC)cc3)oc2c1	Rab9 promoter act 2.82µM, FLuc counter 10.7µM, ELG1 genotoxic inconclusive, NPC1 promoter act 2.24µM (no result: SMN2 splice enh)
Cc1cccc(C)c1NC(=O)c1c[nH]c2ccccc12	FLuc counter 12µM, ELG1 genotoxic inconclusive, NPC1 promoter act inconclusive (no result: SMN2 splice enh)
NC(=O)C1CCN(c2nc(-c3ccc4ccccc4c3)cs2)CC1	Rab9 promoter act inconclusive, FLuc counter 12µM, NPC1 promoter act 2µM (no result: SMN2 splice enh)
COc1ccc(/C=C2/NC(=O)CNC2=O)cc1	none (no result: SMN2 splice enh)

From PubChem
